Screening results: PubChem BioAssay, National Center for Advancing Translational Sciences (NCATS)
A350 autofl: compounds fluorescent in Alexa 350 spectral region. max dye-equivalent concentration, M. 59,000 compounds, 11% hits. Compound autofluorescence, 340/450 nm, Alexa 350 dye-equivalents; stronger effect = higher value; in the data active = max dye-equivalent concentration above about 10 nM; inconclusive = mostly about 1.1 nM to 9.6 nM
HADH2 inhib: blocks human hydroxyacyl-CoA dehydrogenase type II. recombinant HADH2, NADH fluorescence, beta-hydroxybutyryl-CoA. Potency, µM (titrated, usually from 57.1 µM), inactives show at the top dose activity change, negative = inhibition, hits mostly inhibitors. 73,000 compounds, 3.4% hits; note: potency is the fitted concentration of half-maximal effect; % is set by controls: 0 for no effect and ±100 for the full control effect; nearly all actives have a fitted effect of over 60% in size
Target sequence (Q99714 whole entry, looked up, one chain of several): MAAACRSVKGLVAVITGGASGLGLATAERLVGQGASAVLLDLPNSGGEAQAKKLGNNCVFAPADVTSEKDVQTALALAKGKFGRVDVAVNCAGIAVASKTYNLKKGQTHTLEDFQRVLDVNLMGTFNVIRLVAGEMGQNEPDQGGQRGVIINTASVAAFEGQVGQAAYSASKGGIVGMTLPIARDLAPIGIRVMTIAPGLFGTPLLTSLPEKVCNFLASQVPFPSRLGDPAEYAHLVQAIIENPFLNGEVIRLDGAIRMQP
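Buffer 100 mM Tris-HCl pH 9.0/0.01% Tween-20; HADH2 20 nM; NAD+ 1 mM; beta-hydroxybutyryl-CoA 90 uM (all final). 15 min cpd preincubation, RT.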
4-MU autofl: compounds fluorescent in 4-MU spectral region. compound autofluorescence, 340/450 nm, 4-MU equivalents; stronger effect = higher value. max dye-equivalent concentration, M. 59,000 compounds, 11% hits; in the data active = max dye-equivalent concentration above about 10 nM; inconclusive = mostly about 1.1 nM to 9.6 nM
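Compounds in 100 mM Tris, pH 8.0, sat 15 min at room temperature before fluorescence was read at 340 nm excitation/450 nm emission; a per-plate six-point 4-MU standard curve converted signals to dye-equivalent concentration at each compound concentration.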
CRE Fsk mod: alters forskolin-stimulated CRE reporter signaling in CHO cells; CHO CRE-bla reporter (cAMP response element driving beta-lactamase), forskolin EC10, beta-lactamase ratio; Potency, µM (series often up to 38.2 µM), for the others: top-dose activity change, negative = inhibition, usual class: activators; 71,000 compounds, 2.5% hits; AID 662; active = well fitted activation curve with a large enough effect in the signal ratio, with a control signal flat, not every such curve was filed as active; inconclusive = small, poorly fitted or top-dose-only effect, or effect the other way, or a change in a side signal; the % refers to the signal ratio; note: potency is the fitted concentration of half-maximal effect; % of control where 0% means no effect
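Forskolin analogue NKH 477 at EC10 stimulated CRE-driven beta-lactamase in CHO cells alongside compound dilution series. Beta-lactamase was measured with CCF4, excitation 405 nm, emission ratio 460/530 nm.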
AID923: qHTS Assay for Allosteric/Competitive Inhibitors of Caspase-1: Spectroscopic Profiling in AFC Spectral Region; 75,000 compounds, 1.1% hits; Potency, µM (series often up to 57.5 µM), without a hit: at the top dose fluorescence increase, actives largely listed as activators; AID 923, 2007; compound fluorescence, AFC spectral region (405/520 nm); note: potency is the fitted concentration of half-maximal effect; 0% is about no effect
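Titrations up to 57 uM read every 20 sec for 3 min (405/520 nm) with 50 nM caspase 1 and 5 uM Ac-WEHD-AFC, pH 7.5 HEPES buffer. Fluorescence-vs-time intercept gave baseline, scaled against on-plate AFC standard.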
HSD17B inhib: HSD17B dehydrogenase inhibition | Potency, µM (series often up to 57.1 µM), without a hit: at the highest dose activity change, negative = inhibition, usual class: inhibitors | 75,000 compounds, 7.6% hits | recombinant HSD17B10, NADH fluorescence kinetic;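 note: the protocol describes HADH2 (HSD17B10) and not the HSD17B4 of the title; potency is the fitted concentration of half-maximal effect; % is set by controls: 0 for no effect and ±100 for the full control effect; nearly all actives have a fitted effect of over 70% in size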
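His-tagged E. coli-expressed HADH2 at 20 nM in 100 mM Tris-HCl pH 9.0 with 0.01 % Tween-20, preincubated 15 min with compound at room temperature. Reaction with 1 mM NAD+ and 90 uM beta-hydroxybutyryl coenzyme A; NADH fluorescence (360/450 nm) read kinetically over 4 min, last minus first point.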
CHO tox 24h: cytotoxicity in CRE-bla CHO cells at 24 h; shares compounds with CRE Fsk mod; CRE-bla CHO viability, ATP luminescence, 24 h; activity, negative = viability loss, % at 46.1 µM; 120 tested, under 10 active
CHO via 40h: cytotoxicity in CRE-bla CHO cells at 40 h; CRE-bla CHO viability, ATP luminescence, 40 h; 120 tested, under 10 active; AID 906; Potency, µM, for inactives: max response, hits mostly inhibitors; shares compounds with CRE Fsk mod
CREB luc CRC: boosts CRE luciferase signal in HEK293 cells; shares compounds with CRE Fsk mod; HEK293 CRE-luc2P, NKH477 EC10 potentiation, luminescence, 4 h; Potency, µM (series often up to 38.3 µM), for inactives: at the highest dose activity, positive = activation, hits mostly activators; 120 compounds, 80% hits
An asterisk follows results filed as active; i = inactive; ? = inconclusive; . = no result given; [ ] = dose if it differs, or a comment. Only some compounds are listed: those with a hit (about 14% of all), similar ones and a draw of the others. Unless noted, calls come from the whole dose curve; as a rule, active = well fitted curve in the direction sought with a large enough effect; inconclusive = small, poorly fitted or top-dose-only effect, or another doubt; inactive = no such curve, though single readings can be large; an effect the other way counts as inactive or inconclusive.

SMILES	A350 autofl	HADH2 inhib	4-MU autofl	CRE Fsk mod	AID923	HSD17B inhib	CHO tox 24h	CHO via 40h	CREB luc CRC
CN/C=C1\C(=O)C(C)(C)Oc2ccc3ccc(=O)oc3c21	i	3.9%	i	?	0.7%	-2.9%	.	.	.
CC[C@]1(O)C[C@@H]2CN(CCc3c([nH]c4ccccc34)[C@](C(=O)OC)(c3cc4c(cc3OC)N(C)[C@H]3[C@](O)(C(=O)OC)[C@@H](C(=O)OC)[C@@]5(CC)C=CCN6CC[C@@]43[C@@H]65)C2)C1	.	0.8%	.	0.251µM*	0.4%	-23.2%	?	?	-1.1%
O=C(Nc1nccs1)c1cc(S(=O)(=O)N2CCOCC2)ccc1Cl	.	-1.3%	.	-0.7%	1.0%	6.9%	.	.	.
CC(=O)N1CCN(c2ccc(Nc3nc(C)nc4c3oc3ccccc34)cc2)CC1	i	-6.6%	i	1µM*	-0.8%	?	-10.3	?	?
Fc1cccc(CSc2ncnc3c2oc2ccccc23)c1	i	-11.1%	i	?	0.8%	1.6%	.	.	.
CCN(C(=O)c1cn(C)c(=O)c2cc(OC)c(OC)cc12)c1ccccc1C	i	5.8%	i	?	0.9%	-21.3%	-2.5	-7.0%	5.01µM*
c1ccc2[nH]c(CSc3ncnc4c3oc3ccccc34)nc2c1	i	5.6%	i	?	4.5%	31.8%	-17.7	?	0.794µM*
COc1cccc2c1[C@H](CO)N1[C@H](C#N)[C@@H]3C[C@H](C(=O)O)[C@@H]([C@@H]1C2)N3C	i	6.4%[11.4 µM]	i	?	-2.1%[11.5 µM]	0.4%[11.4 µM]	.	.	.
Fc1ccc(CSc2ncnc3c2oc2ccccc23)cc1	?	-7.2%	i	1µM*	-2.4%	-7.4%	6.8	-20.9%	7.94µM*
COC(=O)c1ccc(CSc2nc3c(cnn3-c3ccc(F)cc3)c(=O)[nH]2)o1	?	?	i	12.6µM*	2.8%	?	-3.5	-18.3%	5.01µM*
COc1cc(-c2nnc3sc(C4CCCCC4)nn23)cc(OC)c1OC	i	-5.4%	i	1µM*	-3.4%	-28.2%	?	?	0.126µM*
Cn1c(/C(C#N)=C/Nc2ccccn2)nc2ccccc21	1.48e-08M*	.	?	.	.	.	6.0	-12.4%	12.6µM*
COc1ccc2[nH]cc(CCNc3cc(-c4cccnc4)ncn3)c2c1	i	?	i	?	3.7%	-1.9%	.	.	.
CCn1c2ccccc2c2nnc(SCc3cc(=O)n4ccsc4n3)nc21	i	4.4%	i	1µM*	0.3%	-0.7%	-14.6	?	5.01µM*
COc1ccc(C2=Nn3c(nnc3-c3ccccc3OC)SC2)cc1OC	i	-8.6%	i	1.26µM*	-0.7%	0.1%	?	-27.1%	0.0398µM*
CCOC(=O)c1c(NC(=O)COC)sc2c1CCCC2	?	-4.1%	?	?	-1.4%	-20.3%	.	.	.
c1cnc(N2CCN(c3nc4ccccc4n4cnnc34)CC2)nc1	i	?	i	2.51µM*	-1.1%	4.4%	-19.2	?	7.94µM*
O=C(CSc1ncnc2c1oc1ccccc12)c1cccs1	i	9.6%	i	?	3.5%	1.7%	-4.4	-11.2%	1.26µM*
CCn1c(SCC(=O)NCCOC)nc2sc3c(c2c1=O)CCCC3	i	-15.7%	i	23.1%	0.9%	-2.6%	.	.	.
CCOC(=O)c1cnc2c(cnn2CC)c1NN=C(C)C	1.98e-08M*	?	3.16e-08M*	1µM*	-0.3%	?	-17.6	?	3.16µM*
COC(=O)c1cc(N2C(=O)C3C(C2=O)C2(C)C=CC3(C)O2)ccc1Cl (stereo unspecified)	.	?	.	?	-1.2%	?	.	.	.
CCCc1cc(OC)c2c(c1)OCO2	.	.	.	.	-1.2%	4.1%	.	.	.
O=C(c1cccc(F)c1)N1CCC[C@@]2(CCN(c3ccccn3)C2)C1	i	3.8%	i	-8.8%	0.9%	?	.	.	.
COc1cc(OC)cc(C(=O)Nc2ccc3c(c2)COC3=O)c1	i	31.0%	i	?	-1.2%	-17.6%	.	.	.
Cc1nc(SCc2nc3ccccc3[nH]2)c2oc3ccccc3c2n1	i	8.5%	i	0.0158µM*	6.9%	?	16.0	2.2%	1µM*
SMILES	A350 autofl	HADH2 inhib	4-MU autofl	CRE Fsk mod	AID923	HSD17B inhib	CHO tox 24h	CHO via 40h	CREB luc CRC
CCOc1ccc(C2=Nn3c(nnc3-c3ccccc3)SC2)cc1Cl	i	-10.4%	i	0.0794µM*	0.3%	5.3%	-4.9	-8.2%	1.58µM*
Nc1nc(CSc2n[nH]c(-c3ccccc3)n2)nc(Nc2ccccc2)n1	?	-5.2%	i	2µM*	-1.7%	-13.8%	-10.4	?	5.01µM*
CCOC(=O)c1[nH]c2ccccc2c1NC(=O)CCN1CCN(C(=O)OCC)CC1	i	.	i	.	.	.	.	.	.
CC(C)CN1CCC2(CC1)CCN(C(=O)c1cccn1C)CC2	i	-6.7%	i	0.3%	1.6%	7.0%	.	.	.
Nc1ncnc2nc(-c3ccc(C[P+](c4ccccc4)(c4ccccc4)c4ccccc4)cc3)[nH]c12	i	3.7%[11.4 µM]	i	6.7%[7.6 µM]	-2.3%[11.5 µM]	-28.5%[11.4 µM]	.	.	.
COc1cccc(-c2nnc3sc(C4CCCCC4)nn23)c1	i	.	i	.	.	.	.	.	.
COC(=O)c1ccc(CSc2ccc3nnc(-c4ccc(OC)c(OC)c4)n3n2)o1	i	-6.6%	i	1.58µM*	-0.8%	?	-20.0	-27.6%	2µM*
O=C(Nc1ncc2c(n1)CC(c1ccccc1)CC2=O)c1ccco1 (stereo unspecified)	?	-6.5%	i	0.5%	-0.9%	-0.3%	.	.	.
O=S(=O)(c1ccc2c(c1)OCCO2)N1CCC(O)(c2ccc(Cl)cc2)CC1	i	3.2%	i	1.4%	1.7%	22.2%	-2.2	-6.1%	?
CCNc1nc(NC(C)(C)C)nc(N(C#N)CC)n1	i	12.5%	i	?	2.4%	-5.0%	-12.2	-25.0%	1.26µM*
O=c1cc(N=Nc2ccc(O)cc2)[nH]c(=O)[nH]1	i	-12.7%[11.4 µM]	i	-6.4%[7.6 µM]	-0.2%[11.5 µM]	4.2%[11.4 µM]	.	.	.
Cc1nn(-c2ccccc2)c2sc(C(=O)OCC(=O)N3CCCCC3)cc12	i	?	i	-6.2%	-0.2%	?	.	.	.
CCOc1cc(-c2nc(-c3cc(OC)c(OC)c(OC)c3)no2)cc(OCC)c1OCC	i	0.8%	i	-9.1%	-3.0%	-5.0%	.	.	.
